Source: the supplement of paper PMC6992640

Tested on: HCI01 (cells of a triple-negative basal-like breast cancer xenograft)
Assay: cell viability of combination (% of vehicle); higher = less cytotoxic
Conditions: 1 µM; 72 h; partner dose: 10 nM
Experimental: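 PDX cells were treated for 72 h with each drug at 1 µM plus afatinib (10 nM; 1 µM for WHIM30). Luciferase viability is expressed as percent of vehicle.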

SMILES | cell viability of combination
C#Cc1cccc(Nc2ncnc3cc(OCCOC)c(OCCOC)cc23)c1.Cl [Erlotinib Hydrochloride] + CN(C)C/C=C/C(=O)Nc1cc2c(Nc3ccc(F)c(Cl)c3)ncnc2cc1O[C@H]1CCOC1 [Afatinib] | 47.7
CCCCc1oc2ccc(NS(C)(=O)=O)cc2c1C(=O)c1ccc(OCCCN(CCCC)CCCC)cc1 [Dronedarone] + CN(C)C/C=C/C(=O)Nc1cc2c(Nc3ccc(F)c(Cl)c3)ncnc2cc1O[C@H]1CCOC1 [Afatinib] | 48.1
CC(C)N=c1cc2n(-c3ccc(Cl)cc3)c3ccccc3nc-2cc1Nc1ccc(Cl)cc1 [Clofazimine] + CN(C)C/C=C/C(=O)Nc1cc2c(Nc3ccc(F)c(Cl)c3)ncnc2cc1O[C@H]1CCOC1 [Afatinib] | 45.8
CCCCc1oc2ccccc2c1C(=O)c1cc(I)c(OCCN(CC)CC)c(I)c1.Cl [Amiodarone HCl] + CN(C)C/C=C/C(=O)Nc1cc2c(Nc3ccc(F)c(Cl)c3)ncnc2cc1O[C@H]1CCOC1 [Afatinib] | 68.8
COc1cccc2c1C(=O)c1c(O)c3c(c(O)c1C2=O)CC(O)(C(=O)CO)CC3OC1CC(N)C(O)C(C)O1.Cl (configuration not stated) [Doxorubicin (Adriamycin) HCl] + CN(C)C/C=C/C(=O)Nc1cc2c(Nc3ccc(F)c(Cl)c3)ncnc2cc1O[C@H]1CCOC1 [Afatinib] | 49.5
COC1=C(OC)C(=O)C(CCCCCCCCCCO)=C(C)C1=O [Idebenone] + CN(C)C/C=C/C(=O)Nc1cc2c(Nc3ccc(F)c(Cl)c3)ncnc2cc1O[C@H]1CCOC1 [Afatinib] | 58.8
COc1ncc(-c2ccc3nccc(-c4ccnnc4)c3c2)cc1NS(=O)(=O)c1ccc(F)cc1F + CN(C)C/C=C/C(=O)Nc1cc2c(Nc3ccc(F)c(Cl)c3)ncnc2cc1O[C@H]1CCOC1 [Afatinib] | 28.7
CS(=O)(=O)O.Cc1c(O)cccc1C(=O)NC(CSc1ccccc1)C(O)CN1CC2CCCCC2CC1C(=O)NC(C)(C)C (configuration not stated) [Nelfinavir Mesylate] + CN(C)C/C=C/C(=O)Nc1cc2c(Nc3ccc(F)c(Cl)c3)ncnc2cc1O[C@H]1CCOC1 [Afatinib] | 44.5
COc1cc2nccc(Oc3ccc(NC(=O)NC4CC4)c(Cl)c3)c2cc1C(N)=O [Lenvatinib (E7080)] + CN(C)C/C=C/C(=O)Nc1cc2c(Nc3ccc(F)c(Cl)c3)ncnc2cc1O[C@H]1CCOC1 [Afatinib] | 40
CC(=O)C1(O)Cc2c(O)c3c(c(O)c2C(OC2CC(N)C(O)C(C)O2)C1)C(=O)c1ccccc1C3=O.Cl (configuration not stated) [Idarubicin HCl] + CN(C)C/C=C/C(=O)Nc1cc2c(Nc3ccc(F)c(Cl)c3)ncnc2cc1O[C@H]1CCOC1 [Afatinib] | 131
COC(=O)C1=C(C)NC(C)=C(C(=O)OC2CCCN(Cc3ccccc3)C2)C1c1cccc([N+](=O)[O-])c1.Cl (configuration not stated) [Benidipine HCl] + CN(C)C/C=C/C(=O)Nc1cc2c(Nc3ccc(F)c(Cl)c3)ncnc2cc1O[C@H]1CCOC1 [Afatinib] | 53.4
CC(C)C(=O)OCC(=O)[C@@]12O[C@H](C3CCCCC3)O[C@@H]1C[C@H]1[C@@H]3CCC4=CC(=O)C=C[C@]4(C)[C@H]3[C@@H](O)C[C@@]12C [Ciclesonide] + CN(C)C/C=C/C(=O)Nc1cc2c(Nc3ccc(F)c(Cl)c3)ncnc2cc1O[C@H]1CCOC1 [Afatinib] | 67.5
C[C@H]1O[C@@H](O[C@H]2[C@@H](O)C[C@H](O[C@H]3[C@@H](O)C[C@H](O[C@H]4CC[C@@]5(C)[C@H](CC[C@@H]6[C@@H]5C[C@@H](O)[C@]5(C)[C@@H](C7=CC(=O)OC7)CC[C@]65O)C4)O[C@@H]3C)O[C@@H]2C)C[C@H](O)[C@@H]1O [Digoxin] + CN(C)C/C=C/C(=O)Nc1cc2c(Nc3ccc(F)c(Cl)c3)ncnc2cc1O[C@H]1CCOC1 [Afatinib] | 27.8
COCCn1c2c([n+](Cc3cnccn3)c1C)C(=O)c1ccccc1C2=O.[Br-] + CN(C)C/C=C/C(=O)Nc1cc2c(Nc3ccc(F)c(Cl)c3)ncnc2cc1O[C@H]1CCOC1 [Afatinib] | 18.3
COC(=O)C1=C(C)NC(C)=C(C(=O)OCCN(C)Cc2ccccc2)C1c1cccc([N+](=O)[O-])c1.Cl (configuration not stated) [Nicardipine HCl] + CN(C)C/C=C/C(=O)Nc1cc2c(Nc3ccc(F)c(Cl)c3)ncnc2cc1O[C@H]1CCOC1 [Afatinib] | 58.7
C=C1C(=CC=C2CCCC3(C)C2CCC3C(C)CCCC(C)(C)O)CC(O)CC1O (configuration not stated) [Calcitriol] + CN(C)C/C=C/C(=O)Nc1cc2c(Nc3ccc(F)c(Cl)c3)ncnc2cc1O[C@H]1CCOC1 [Afatinib] | 42.1

SMILES | cell viability of combination
COc1ccc2c(O[C@H]3CC4C(=O)N(C)CCCC/C=C\[C@H]5C[C@@]5(C(=O)NS(=O)(=O)C5CC5)NC(=O)[C@@H]4C3)cc(-c3nc(C(C)C)cs3)nc2c1C (some centres not stated) [Simeprevir] + CN(C)C/C=C/C(=O)Nc1cc2c(Nc3ccc(F)c(Cl)c3)ncnc2cc1O[C@H]1CCOC1 [Afatinib] | 53.9
N.N.O=C([O-])C1(C(=O)[O-])CCC1.[Pt+2] [Carboplatin] + CN(C)C/C=C/C(=O)Nc1cc2c(Nc3ccc(F)c(Cl)c3)ncnc2cc1O[C@H]1CCOC1 [Afatinib] | 60.1
Cc1ccc(NC(=O)c2ccc(CN3CCN(C)CC3)cc2)cc1Nc1nc(-c2cccnc2)cs1 [Masitinib (AB1010)] + CN(C)C/C=C/C(=O)Nc1cc2c(Nc3ccc(F)c(Cl)c3)ncnc2cc1O[C@H]1CCOC1 [Afatinib] | 47.8
CC(C)(C)c1ccc(C(=O)CCCN2CCC(OC(c3ccccc3)c3ccccc3)CC2)cc1 [Ebastine] + CN(C)C/C=C/C(=O)Nc1cc2c(Nc3ccc(F)c(Cl)c3)ncnc2cc1O[C@H]1CCOC1 [Afatinib] | 48.2
CC[C@@H]1/C=C(\C)C[C@H](C)C[C@H](OC)[C@H]2O[C@@](O)(C(=O)C(=O)N3CCCC[C@H]3C(=O)O[C@H](/C(C)=C/[C@@H]3CC[C@H](Cl)[C@H](OC)C3)[C@H](C)[C@@H](O)CC1=O)[C@H](C)C[C@@H]2OC [Pimecrolimus] + CN(C)C/C=C/C(=O)Nc1cc2c(Nc3ccc(F)c(Cl)c3)ncnc2cc1O[C@H]1CCOC1 [Afatinib] | 51.2
CC(=O)c1cc2c(o1)C(=O)c1ccccc1C2=O [Napabucasin] + CN(C)C/C=C/C(=O)Nc1cc2c(Nc3ccc(F)c(Cl)c3)ncnc2cc1O[C@H]1CCOC1 [Afatinib] | 16.2
CCOC(=O)C1=C(COCCN)NC(C)=C(C(=O)OC)C1c1ccccc1Cl.O=S(=O)(O)c1ccccc1 (configuration not stated) [Amlodipine Besylate] + CN(C)C/C=C/C(=O)Nc1cc2c(Nc3ccc(F)c(Cl)c3)ncnc2cc1O[C@H]1CCOC1 [Afatinib] | 59.5
O=C(NC1CCN(CCCCC2(C(=O)NCC(F)(F)F)c3ccccc3-c3ccccc32)CC1)c1ccccc1-c1ccc(C(F)(F)F)cc1 [Lomitapide] + CN(C)C/C=C/C(=O)Nc1cc2c(Nc3ccc(F)c(Cl)c3)ncnc2cc1O[C@H]1CCOC1 [Afatinib] | 55
Cl.OC(c1cc(C(F)(F)F)nc2c(C(F)(F)F)cccc12)C1CCCCN1 (configuration not stated) [Mefloquine hydrochloride] + CN(C)C/C=C/C(=O)Nc1cc2c(Nc3ccc(F)c(Cl)c3)ncnc2cc1O[C@H]1CCOC1 [Afatinib] | 49.3
CCCCCCCCOc1ccccc1C(=O)Nc1ccc(C(=O)OCC[N+](C)(CC)CC)cc1.[Br-] [Otilonium Bromide] + CN(C)C/C=C/C(=O)Nc1cc2c(Nc3ccc(F)c(Cl)c3)ncnc2cc1O[C@H]1CCOC1 [Afatinib] | 52.9
Cl.O.O=C1Cc2cc(CCN3CCN(c4nsc5ccccc45)CC3)c(Cl)cc2N1 [Ziprasidone hydrochloride monohydrate] + CN(C)C/C=C/C(=O)Nc1cc2c(Nc3ccc(F)c(Cl)c3)ncnc2cc1O[C@H]1CCOC1 [Afatinib] | 46.7
CSc1ccc2c(c1)N(CCC1CCCCN1C)c1ccccc1S2.Cl (configuration not stated) [Thioridazine HCl] + CN(C)C/C=C/C(=O)Nc1cc2c(Nc3ccc(F)c(Cl)c3)ncnc2cc1O[C@H]1CCOC1 [Afatinib] | 61.8
CN(C(=O)CN(CCO)CC(=O)N(C)C(C)(C)Cc1ccccc1)C(C)(C)Cc1ccccc1 [Oxethazaine] + CN(C)C/C=C/C(=O)Nc1cc2c(Nc3ccc(F)c(Cl)c3)ncnc2cc1O[C@H]1CCOC1 [Afatinib] | 49.1
C=CC(=O)Nc1cc(Nc2nccc(-c3cn(C)c4ccccc34)n2)c(OC)cc1N(C)CCN(C)C + CN(C)C/C=C/C(=O)Nc1cc2c(Nc3ccc(F)c(Cl)c3)ncnc2cc1O[C@H]1CCOC1 [Afatinib] | 40
CC1=CC(=O)c2ccccc2C1=O [Menadione] + CN(C)C/C=C/C(=O)Nc1cc2c(Nc3ccc(F)c(Cl)c3)ncnc2cc1O[C@H]1CCOC1 [Afatinib] | 55.8
COc1cc2nccc(Oc3ccc(NC(=O)Nc4cc(C)on4)c(Cl)c3)c2cc1OC [Tivozanib (AV-951)] + CN(C)C/C=C/C(=O)Nc1cc2c(Nc3ccc(F)c(Cl)c3)ncnc2cc1O[C@H]1CCOC1 [Afatinib] | 43.9
